According to PubChem BioAssay AID652039 (The Scripps Research Institute Molecular Screening Center, 2013):
The whole screen tested about 370,000 compounds, of which about 3,300 (0.89%) were called active.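 The calls were made as follows: active = activation above the mean of all tested compounds plus 3 SD, computed per campaign excluding outliers beyond control limits (cut at about 13% in these data); inactive = the rest.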 What follows is part of a selection rich in actives, with near analogues and random picks from the rest.

The molecules below were run against Kallikrein-7 (Homo sapiens) (UniProt P49862) (assay: activation of human kallikrein-7 proenzyme – biochemical, fluorescence intensity, primary screen (AID 652039)). Settings: purified proKLK7, EDANS-DABCYL substrate fluorescence; at 7 µM; active compounds read high; 100% is mature enzyme control, 0% vehicle.
Sequence of Kallikrein-7 (Homo sapiens) (P49862 whole entry, looked up): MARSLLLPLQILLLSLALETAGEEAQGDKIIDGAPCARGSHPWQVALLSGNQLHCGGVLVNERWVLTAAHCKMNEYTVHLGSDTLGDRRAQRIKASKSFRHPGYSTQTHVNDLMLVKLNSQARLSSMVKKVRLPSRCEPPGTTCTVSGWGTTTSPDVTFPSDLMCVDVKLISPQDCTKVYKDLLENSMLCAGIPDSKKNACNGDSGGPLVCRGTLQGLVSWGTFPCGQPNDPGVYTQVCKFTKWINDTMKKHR
With `O=C(NC1CCC1)c1ccc(C#CC2CC2)cn1` the activation was 0.73% (inactive).
With `CCn1c(SCC(C)=O)nc2sc3c(c2c1=O)CCCC3` the activation was 0.36% (inactive).
`CC1C/C(=N/NC(=O)c2cccs2)CC(C)(C)C1` (stereo not drawn) was tested, and the activation was 0.16% (inactive).
`O=C(CSc1nc2ccccc2s1)NN=Cc1ccc(O)cc1O` was tested, and the activation was -0.66% (inactive).
With `COc1ccc(-n2c(COc3ccc(C)cc3)nnc2SCC(=O)Nc2ccc(Oc3ccccc3)cc2)cc1` the activation was -0.88% (inactive).
With `COC(=O)C1=NN(c2ccccc2)C2C(=O)N(c3ccccc3OC)C(=O)C12` (stereo not drawn) the activation was 20.8% (active).
With `CN(CCc1ccccc1)C(=O)Cn1nc(-c2ccccc2)ccc1=O` the activation was -0.3% (inactive).
For `O=c1oc2cc(O)ccc2cc1-c1ccc(F)cc1`, the activation was 57.7% (active).
With `COc1ccc(C(=O)OCCN2CCN(C3CN(Cc4cn(Cc5ccccc5F)nn4)S(=O)(=O)C3)CC2)cc1OC` (stereo not drawn) the activation was 0% (inactive).
With `Cc1ccc(C(=O)N(Cc2ccccn2)CC2CCCO2)cc1` (stereo not drawn) the activation was -0.88% (inactive).
With `Nn1c(SCC(=O)Nc2cccc3ccccc23)nnc1-c1cc(-c2ccc(F)cc2)n[nH]1` the activation was 0.42% (inactive).
With `O=C(COc1cc(Cl)c(Cl)cc1Cl)NC(=O)NC1CCCC1` the activation was -0.16% (inactive).
With `N[C@@H](Cc1ccccc1)C(=O)N1CCC[C@@H]1C(=O)N1CCC2CCN(S(=O)(=O)c3ccccc3)CC21` (stereo partly drawn) the activation was 0.77% (inactive).
With `Cc1cc(S(=O)(=O)c2cc3ccc(O)c(C)c3oc2=O)ccc1F` the activation was 22.6% (active).
`Cc1ccccc1SCC(=O)OCC(=O)N1CC(=O)Nc2ccccc21` was tested, and the activation was 0.52% (inactive).
`CCOc1c2ccc(C(=O)NCc3ccc4c(c3)OCO4)cc2nn1C` was tested, and the activation was 16.6% (active).
For `CC(=O)Nc1ccc(S(=O)(=O)NCC(=O)OCc2cc(=O)oc3ccc4ccccc4c23)cc1`, the activation was 273% (active).
With `COc1ccc(-n2c(SCC(=O)NC3CCCC3)nnc2-c2ccncc2)cc1` the activation was 0.32% (inactive).
For `O=C1NC(c2ccncc2)Nc2sc3c(c21)CCCC3` (stereo not drawn), the activation was 1.14% (inactive).
For `CC1(C)CC(=O)c2cc(OCC(=O)NCC3CCCO3)ccc2O1` (stereo not drawn), the activation was 54.2% (active).
For `Cc1ccc(CCn2c3c(c4ccccc42)CN(C)CC3)cn1`, the activation was -0.24% (inactive).
For `CC(=O)NN1C(=O)c2ccccc2NC1c1ccccc1` (stereo not drawn), the activation was 15.6% (active).
`C[C@@H](Nc1nc(-c2ccccc2)nc2c1oc1ccccc12)C(=O)O` was tested, and the activation was -0.64% (inactive).
For `Cc1cc2nc3c(=O)[nH]c(=O)nc-3n(C[C@H](O)[C@H](O)[C@H](O)CO)c2cc1C`, the activation was -49.4% (inactive).
In the case of `Cc1ccc(NC(=O)Cc2cccc(F)c2)c(S(=O)(=O)N2CCOCC2)c1`, the activation is reported as -0.14% (inactive).
With `COc1cccc(CSc2nnc(-c3cccnc3)n2Cc2ccccc2)c1` the activation was -0.18% (inactive).
For `CN(C)Cc1cn(-c2ccc(-c3noc4c3C(=O)N(CC(=O)N3CCOCC3)CC4)cc2)nn1`, the activation was -0.76% (inactive).
`C=CCN1[C@H](CC(C)C)COc2cccc(N3CCCC3)c2S1(=O)=O` was tested, and the activation was 0.16% (inactive).
In the case of `CN[C@H]1C[C@H]2c3cc(N4CCOCC4)ccc3CCN2C[C@H]1[C@H](C)O`, the activation is reported as -0.23% (inactive).
With `COC(=O)C[C@@H]1CC[C@H]2[C@@H](COc3ccc(NS(=O)(=O)CC(F)(F)F)cc3C(=O)N2C)O1` the activation was -0.11% (inactive).
In the case of `CCOC(=O)c1cccc(NC(=O)CN(C)S(=O)(=O)c2ccc(-c3cocn3)s2)c1`, the activation is reported as -0.02% (inactive).
With `Cc1cccc(C)c1NC(=O)C(c1ccccc1)N1CC(=O)Nc2ccccc21` (stereo not drawn) the activation was 16.4% (active).
`O=C(CSc1nnc(-c2ccccc2)n1Cc1ccco1)Nc1ccccc1-c1ccccc1` was tested, and the activation was 0.13% (inactive).
With `O=c1[nH]c(CN2CCOCC2)nc2scc(-c3ccccc3)c12` the activation was -0.59% (inactive).
With `COC(=O)[C@]1(C#N)CC(=O)N(CC2CCCCC2)[C@@H]1c1ccccc1` the activation was -0.2% (inactive).
`CCOC(=O)NN1C(=O)c2ccccc2NC1c1ccccc1O` (stereo not drawn) was tested, and the activation was 8.02% (inactive).
`COCC(=O)Nc1nnc(COc2ccccc2)s1` was tested, and the activation was 20.2% (active).
For `COc1cc(/C=N/N=C(\N)c2nonc2N)cc(OC)c1OC`, the activation was 0.13% (inactive).
In the case of `CN(C)CC(=O)N[C@@H]1C[C@@H]2O[C@H](CO)CC[C@@H]2O[C@@H]1CCc1ccc(C#Cc2ccccc2)cc1`, the activation is reported as 0.21% (inactive).
`CCC1=C(C(=O)OC)C(c2cc(OC)ccc2OC)C(C#N)=C(N)O1` (stereo not drawn) was tested, and the activation was 15.6% (active).
For `Cc1nc2ccccn2c(=O)c1NC(=O)c1cccs1`, the activation was 0.03% (inactive).
`Cc1ccccc1Cn1nc(C)c(NC(=O)C(F)(F)F)c1C` was tested, and the activation was -0.19% (inactive).
In the case of `O=C(CN1CCC(NC(=O)NCc2ccccc2)CC1)Nc1ccc2c(c1)OCCO2`, the activation is reported as 0.32% (inactive).
For `CC1C(=O)C(C)C(c2ccc(O)cc2)NC1c1ccc(O)cc1` (stereo not drawn), the activation was 0.15% (inactive).
With `COC(=O)c1c(C)c(C)nc(N)c1C#N` the activation was 33.8% (active).
For `COc1cccc(C(=O)Nc2cc3c(cc2Br)OCCCO3)c1`, the activation was -0.41% (inactive).
In the case of `Cc1nc(N2CCOCC2)nc2c1CCCC2`, the activation is reported as 0.32% (inactive).
In the case of `O=S1(=O)c2ccc(Br)cc2OC[C@@H](Cc2ccccc2)N1Cc1cn(Cc2ccco2)nn1`, the activation is reported as 0.26% (inactive).
`CCOC(=O)C1=C(C)OC(N)=C(C#N)C1c1cncc(-c2ccc(F)cc2)c1` (stereo not drawn) was tested, and the activation was 0.49% (inactive).
With `O=C(C1CCCN1S(=O)(=O)c1ccccc1)N1CCc2ccccc2C1` (stereo not drawn) the activation was -0.08% (inactive).
With `COC(=O)[C@]12C[C@H](CC(=O)NCc3cccs3)C(=O)N(CCc3ccc(OC)c(OC)c3)C1=C[C@H](C(C)C)O[C@@H]2C1CC1` the activation was 0.65% (inactive).
In the case of `COc1cccc(-c2nnc(N(C)C(=O)c3ccno3)s2)c1`, the activation is reported as 0.14% (inactive).
`O=C(/C=C/c1ccc2c(c1)OCCO2)c1ccc(O)cc1` was tested, and the activation was 17.6% (active).
`C=C(C)C#CC(Cc1ccccc1)NCC1CC1` (stereo not drawn) was tested, and the activation was 0.49% (inactive).
In the case of `COC1=C[C@H](C(=O)NCCNC(C)=O)[C@H](C)[C@@H](c2ccccc2)CC1=O`, the activation is reported as 0.74% (inactive).
For `CC1CCN(c2ccc(C(=O)O)cc2NS(=O)(=O)c2ccc(Br)s2)CC1`, the activation was 0.65% (inactive).
In the case of `Cc1ccccc1N1CCN(C2CCCN(C(=O)c3cn4c(C)cccc4n3)C2)CC1` (stereo not drawn), the activation is reported as 0.45% (inactive).
For `O=C(O)c1ccc2c(c1)C(=O)N(c1ccc(/C=C/C(=O)c3ccccc3)cc1)C2=O`, the activation was 108% (active).
